An excerpt weighted towards active compounds, which were near 11% of everything screened.
HCV inhibitor – qHTS Assay for Inhibitors of Hepatitis C Virus (HCV); Huh7.5.1 HCVcc-Cre infection, luciferase reporter, 44 h; Potency, µM (highest dose often 41.8 µM), for the others: top-dose activity change, negative = inhibition, actives largely listed as inhibitors; 340,000 tested, 3.4% active; AID 651820, 2012
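Cells (1,000/well) were plated 4 h before compound, then infected with HCVcc-Cre virus (~0.5 moi). After 44 h further culture, infection was read as luciferase luminescence following a 15 min substrate incubation at room temperature.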
Pf growth 48h – Primary qHTS for delayed death inhibitors of the malarial parasite plastid, 48 hour incubation; P. falciparum luciferase growth in erythrocytes, 48 h; Potency, µM (highest dose often 28.7 µM), for inactives: at the highest dose activity change, negative = inhibition, usual class: inhibitors; 310,000 tested, 5.9% active
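Luminescence readout; reporter = integrated firefly luciferase in P. falciparum. RBC culture at 2% hematocrit, 0.1% parasitemia final, 37 C/5% CO2; decreased signal taken as growth inhibition.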
Pf growth 96h – Primary qHTS for delayed death inhibitors of the malarial parasite plastid, 96 hour incubation; P. falciparum luciferase reporter growth, 96 h; Potency, µM (top dose mostly 28.7 µM), for the others: at the highest dose activity change, negative = inhibition, actives largely listed as inhibitors; 320,000 tested, 6.9% active; AID 504834, 2011
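Parasite growth measured via integrated firefly luciferase reporter in P. falciparum. Infected erythrocytes at 2% hematocrit, 0.05% parasitemia final were treated 96 hours at 37 C under 5% CO2, and luminescence was read.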
AMA1-RON2 inh – qHTS for Inhibitors of AMA1-RON; Towards Development of Antimalarial Drug Lead: Primary Screen. Plasmodium falciparum AMA1 (3D7) - RON2 peptide interaction. AlphaScreen AMA1-biotinylated RON2 peptide binding. Potency, µM (titrated, usually from 58.2 µM), inactives show at the top dose activity change, negative = inhibition, actives largely listed as inhibitors. 360,000 tested, 0.2% active. AID 720542, 2013;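 note: 0% = vehicle wells and -100% = peptide control; nearly all actives have a fitted effect of over 45% in size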
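AMA1 (3D7) with his tag at 25 nM final met compounds first, then biotinylated RON2 peptide at 25 nM; detection used donor plus acceptor beads, 10 µg/mL apiece, read by AlphaScreen after 30 min at room temperature.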
* hit, by the source's call; u = inconclusive; x = no result given; [ ] = another dose, or the depositor's remark. Calls come from the whole dose curve; as a rule, active = well fitted curve in the direction sought with a large enough effect; inconclusive = small, poorly fitted or top-dose-only effect, or another doubt; inactive = no such curve, though single readings can be large; an effect the other way counts as inactive or inconclusive. Unless noted, % is set by controls: 0 for no effect and ±100 for the full control effect; potency is the fitted concentration of half-maximal effect.

SMILES | HCV inhibitor | Pf growth 48h | Pf growth 96h | AMA1-RON2 inh
CCOC(=O)c1sc2nc(C)nc(NCc3ccccc3)c2c1C | u | u | 316% | 0%
Cc1[nH]c(=O)[nH]c(=O)c1NS(=O)(=O)c1ccc2c(c1)CCCC2 | -6% | -13% | x | 27%
CCC(C)(C)NC(=O)C(OC(=O)c1cc2sccc2n1C)c1ccc(OC)cc1 (stereo unspecified) | 6% | -13% | u | -9%
CC[C@H](C)C(C(=O)N1CCN(C(=O)OC(C)(C)C)CC1)n1cc(C(CC(C)C)NC(=O)OC(C)(C)C)nn1 (stereo partly specified) | 11% | u | 2.3µM* | 1%
O=C(COC(=O)c1ccc[n+]([O-])c1)Nc1c(Br)cc([N+](=O)[O-])cc1Br | x | -4% | 9% | x
CSc1ncccc1C(=O)Nc1nnc(C2CC2)s1 | 23% | -6% | 41% | -14%
COc1ccc(CCN(C)C(=O)CSc2ncnc3sccc23)cc1OC | -10% | -20% | u | -14%
C#Cc1ccc([C@@H]2C=C(C(=O)N3CCN(Cc4ccccc4)CC3)O[C@H](OCC)[C@H]2CCCO)cc1 | u | u | 6.6µM* | -13%
CC(=O)N1CCN(S(=O)(=O)c2cccc(C(=O)Nc3nc4ccccc4[nH]3)c2)CC1 | 13% | u | 1.9µM* | 22%
CN(C)c1ccc(CN(C)C2CCCCC2)cc1 | -22% | x | -13% | -5%
CCCCC(CC)CNC(=O)c1cccs1 (stereo unspecified) | 13% | 5.2µM* | 4.7µM* | -4%
COc1ccc(NS(=O)(=O)c2cccc(C(=O)O)c2)cc1S(=O)(=O)N1CCOCC1 | -13% | x | x | -9%[11.6 µM]
O=C(Nc1cccnc1)c1cn(-c2ccccc2)nc1-c1cccs1 | u | 0.59µM* | 13% | -7%
O=S(=O)(c1ccc(SCc2ccc(Cl)cc2)nc1)N1CCCC1 | u | 12µM* | u | 42%
CC(C)CC(=O)Nc1cc([N+](=O)[O-])ccc1Cl | -4% | 1% | 46% | -7%
COc1nc2c(c(-c3cc(Br)cs3)c1C#N)Cc1ccccc1-2 | -6% | 170% | -29% | -11%
CCN(CC)S(=O)(=O)c1cc(NC(=O)c2ccc(-n3cncn3)c([N+](=O)[O-])c2)ccc1C | 11µM* | 13µM* | 15µM* | 2%
O=C(c1cccc(S(=O)(=O)N2CCc3ccccc32)c1)N1CCN(c2ccccc2)CC1 | 10µM* | u | 10µM* | u
CC(CSc1nc2ccccc2s1)Cn1c(N2CCCC2)nc2c1c(=O)[nH]c(=O)n2C (stereo unspecified) | u | 12µM* | 10µM* | 0%
CCN1C(=O)[C@@H]2[C@@H](c3ccc(-c4ccccc4)cc3)N3CCC[C@@]3(C(=O)OC)[C@@H]2C1=O | -10% | x | x | -7%
COc1cc(/C=C2/C(=O)NN(c3cccc(C)c3)C2=O)cc([N+](=O)[O-])c1O | 12% | 1% | -17% | -2%
C=CCc1c(C)nc(-c2ccccc2)nc1N/N=C/c1ccccc1 | u | 38% | u | 66%
C#Cc1cccc(C(=O)N2CCCC(C(=O)c3ccc(OC)cc3C)C2)c1 (stereo unspecified) | 8% | -7% | 13µM* | 5%
CCN(CC(=O)NC(C)(C)C)C(=O)COc1c(Cl)cc(Cl)c2ccc(C)nc12 | u | u | u | 82%
O=C(NC1CCCCC1)c1cccc2c(-c3ccc(F)c(F)c3)coc12 | x | x | x | -8%
SMILES | HCV inhibitor | Pf growth 48h | Pf growth 96h | AMA1-RON2 inh
Cc1cccc(NC(=S)N=Nc2c(O)[nH]c3ccccc23)c1 | u | u | 2.9µM* | 6%
Cc1cc(CN(C)C(=O)c2cc(COc3ccc4ncccc4c3)on2)on1 | 2.8µM* | -8% | 5% | -11%
CCc1nc2ccc(C(=O)Nc3cc(-c4ccccc4)ccc3OC)cn2c1N(C=O)CCC(C)C | x | x | x | -3%
Cc1ccc([N+](=O)[O-])cc1S(=O)(=O)Nc1ccccn1 | 9% | 14% | 4% | -1%
CCOC(=O)C1=CN(CC)S(=O)(=O)NC1c1ccc2ccccc2c1 (stereo unspecified) | -27% | x | x | 6%
O=C(Nc1nccs1)c1ccc(COc2ccc(F)cc2)o1 | u | 55% | -9% | 49%
CCN(CC)CCn1c2c(c(SCC(=O)NCc3ccccc3)nc1=O)CCC2 | 6% | -1% | 2% | -10%
O=C(CCCc1c[nH]c2ccccc12)Nc1ncccc1O | -9% | 0% | u | 25%
O=C(O)c1ccc(-c2ccc(/C=c3/sc4nc5ccccc5n4c3=O)o2)cc1Cl | 19% | 12% | 8% | 37%
CCOC(=O)C(NC(=O)c1ccc(OC)cc1)(Nc1cc(C)on1)C(F)(F)F (stereo unspecified) | 17% | -9% | 18% | 3%
O=C(NCc1nnnn1-c1ccc(F)c(F)c1)c1cc2ccccc2o1 | 1%[8.37 µM] | -2% | -14% | -13%
CN(C)S(=O)(=O)c1ccc(-c2csc(N/N=C/c3ccc(O)cc3)n2)cc1 | 10µM* | 0.33µM* | 0.066µM* | -2%
CCOC(=O)c1c(NC(=O)CSc2nc3ccccc3c(=O)n2-c2ccccc2)sc(C(C)=O)c1C | 3% | 0.21µM* | 2.3µM* | -5%
COCCn1c(N2CCCC2)nc2c1c(=O)[nH]c(=O)n2C | 13% | 13µM* | 50% | 5%
CC(=O)Nc1sc2c(c1C(=O)N1CCOCC1)CCCCC2 | -1% | 6% | 12µM* | 0%
CN1CCCCC1(C)C(=O)NCc1ccc(C(C)(C)C)cc1 (stereo unspecified) | x | x | x | -5%
O=C(COc1ccccc1)Nc1cccc(-c2nc3cc4ccccc4cc3[nH]2)c1 | 7.1µM* | 117% | 14% | 4%
O=C(/C=C/c1cn(CC(O)CN2CCCCC2)c2ccccc12)c1ccccc1 (stereo unspecified) | u | 13µM* | u | -26%
CCn1ccnc1CN1CCC(n2nccc2NC(=O)CCc2ccccc2)CC1 | -5% | 46% | 8.3µM* | 60%
CCOC(=O)c1cc2sc(C)cc2n1C(C)C(=O)OCC (stereo unspecified) | -1% | 24% | 0.83µM* | 0%
CC(C)Cn1c(/C=N/Nc2nc3ccccc3[nH]2)nc2ccccc21 | 2.5µM* | 3.7µM* | 0.47µM* | 15%
Clc1ccc2c(c1)-c1nnc(Br)n1-c1ccccc1S2 | -13% | 10µM* | u | 6%
CC(C)[C@H](NC(=O)c1cccc(S(=O)(=O)N2CCCC2)c1)c1nc2ccccc2[nH]1 | -13% | u | -38% | 4%
Cc1nnc(N/N=C/c2ccc(-c3ccc(Br)cc3)o2)n1N | u | u | 3.7µM* | 88%
Cc1cc(NC(=O)CSc2nc(C(C)C)nc3c2c(=O)n(C)c(=O)n3C)no1 | 5% | u | u | 3%
